# Compounds without any hit were thinned out: in the full panel of roughly 79,000, 15% have a hit. Values without a mark were called inactive. Active and inactive are the calls of the source. Rule as the data show it: active = growth inhibition above about 70%; inactive = the rest.
# How the values were obtained:
# [1] = NCI Yeast Anticancer Drug Screen. Data for the rad52 strain (AID 147);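 also: 0% = growth of vehicle-treated control cultures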; conditions: S. cerevisiae rad52 mutant growth inhibition, active compounds read high
# Procedure, shortened: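 Screen used a yeast mutant impaired in DNA repair. After compound exposure, growth was measured. Values reflect inhibition compared with vehicle-treated cells.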
# [2] = NCI Yeast Anticancer Drug Screen. Data for the wt1 strain (AID 149);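 also: 0% = growth of vehicle-treated wt1 cultures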; conditions: S. cerevisiae wt1 strain (SPY 50644) growth inhibition, active compounds read high
# Procedure, shortened: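 Readout: yeast growth inhibition, normalised to vehicle controls, in the wt1 strain exposed to test compounds.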
# [3] = NCI Yeast Anticancer Drug Screen. Data for the rad50EPP+ strain (AID 151);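 also: 0% = growth of vehicle-treated control cultures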; conditions: S. cerevisiae rad50 mutant strain, active compounds read high
# Procedure, shortened: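 Exposing the rad50EPP+ strain to each compound, growth was compared with vehicle-only cultures to give inhibition.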
# [4] = NCI Yeast Anticancer Drug Screen. Data for the rad50 strain (AID 155);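 also: 0% = growth of vehicle-only cultures of the same strain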; conditions: S. cerevisiae rad50 strain growth inhibition, active compounds read high
# Procedure, shortened: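 Compounds were tested on a yeast strain with an engineered DNA damage repair alteration; the reported value is growth inhibition normalised to vehicle treatment.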
# [5] = NCI Yeast Anticancer Drug Screen. Data for the mec2-1 strain (AID 157); conditions: S. cerevisiae mec2-1 strain, active compounds read high
# Procedure, shortened: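 Readout is yeast growth inhibition, normalised to vehicle-treated controls, in the mec2-1 strain exposed to compound.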
# [6] = NCI Yeast Anticancer Drug Screen. Data for the rad14 strain (AID 159);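 also: 0% = growth of vehicle-treated control cultures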; conditions: S. cerevisiae rad14 strain growth inhibition, active compounds read high
# Procedure, shortened: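 Compound-treated yeast with a defined DNA-repair lesion; growth inhibition normalised to vehicle-treated cultures.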
# [7] = NCI Yeast Anticancer Drug Screen. Data for the sgs1 mgt1 strain (AID 161);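 also: 0% = growth of cultures given vehicle only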; conditions: S. cerevisiae sgs1 mgt1 strain, active compounds read high
# Procedure, shortened: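 This yeast growth screen uses a strain with defined DNA-repair lesions; compound-treated growth is compared with vehicle-treated growth.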
# [8] = NCI Yeast Anticancer Drug Screen. Data for the CLN2oe strain (AID 163);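 also: 0% = growth of vehicle-only control cultures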; conditions: S. cerevisiae CLN2oe strain, active compounds read high
# Procedure, shortened: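 Values reflect how much compound exposure reduced yeast growth, referenced to vehicle-exposed cells. Assay organism is a strain with a defined genetic change affecting cell-cycle control.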
# [9] = NCI Yeast Anticancer Drug Screen. Data for the cln2 rad14 strain (AID 165);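 also: 0% = growth equal to vehicle treated cultures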; conditions: S. cerevisiae cln2 rad14 strain, active compounds read high
# Procedure, shortened: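 Relative to vehicle controls, growth inhibition of compound-treated cln2 rad14 yeast was recorded.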
# [10] = NCI Yeast Anticancer Drug Screen. Data for the bub3 strain (AID 167); conditions: S. cerevisiae bub3 mutant strain, active compounds read high
# Procedure, shortened: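 Growth of a checkpoint-deficient yeast mutant is measured after compound exposure. Values represent inhibition relative to vehicle.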
# [11] = NCI Yeast Anticancer Drug Screen. Data for the wt2 strain (AID 169);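 also: 0% = growth of vehicle-treated yeast cultures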; conditions: S. cerevisiae wt2 strain growth inhibition, active compounds read high
# Procedure, shortened: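 Values express reduction in yeast growth under compound treatment, referenced to vehicle-treated cells.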
# [12] = NCI Yeast Anticancer Drug Screen. Data for the mlh1 strain (AID 171);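 also: 0% = growth of vehicle-treated control cultures of the same strain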; conditions: S. cerevisiae mlh1 strain growth inhibition, active compounds read high
# Procedure, shortened: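 Steps: expose the defined-mutant yeast strain to compound; expose a parallel culture to vehicle; measure growth; express compound effect as inhibition relative to the vehicle culture.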
# [13] = NCI Yeast Anticancer Drug Screen. Data for the sgs1 strain (AID 173);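 also: 0% = growth of vehicle-only control cultures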; conditions: S. cerevisiae sgs1 mutant, active compounds read high
# Procedure, shortened: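 Treat defined-mutant yeast with compound; measure growth; calculate inhibition relative to vehicle-treated cells.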
# [14] = NCI Yeast Anticancer Drug Screen. Data for the mlh1 rad18 strain (AID 175); conditions: S. cerevisiae mlh1 rad18 strain growth inhibition, active compounds read high
# Procedure, shortened: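 Test agents were incubated with a yeast strain of defined genotype (DNA damage repair defect). Inhibition of growth was derived by comparison with vehicle-exposed cultures.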
# [15] = NCI Yeast Anticancer Drug Screen. Data for the rad18 strain (AID 177); conditions: S. cerevisiae rad18 mutant growth inhibition, active compounds read high
# Procedure, shortened: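 A genetically defined yeast mutant impaired in DNA damage repair was treated with test compounds, then its growth was measured against cultures receiving vehicle alone.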
# [16] = at 5.0 µM (retest, dose inferred, filed as 0.5)
# [17] = at 50.0 µM (retest, dose inferred, filed as 5.0)
smiles,measurement,setting,value
c1ccc2c(c1)ccc1c3ccncc3ccc21,growth inhibition,[1]; at 1.2 µM,15%
same,growth inhibition,[1]; at 3.7 µM,80% (active)
same,growth inhibition,[1]; at 11.0 µM,99% (active)
same,growth inhibition,[1]; at 33.0 µM,99% (active)
same,growth inhibition,[1]; at 100.0 µM,95% (active)
same,growth inhibition,[2]; at 1.2 µM,-6%
same,growth inhibition,[2]; at 3.7 µM,-3%
same,growth inhibition,[2]; at 11.0 µM,47%
same,growth inhibition,[2]; at 33.0 µM,99% (active)
same,growth inhibition,[2]; at 100.0 µM,97% (active)
same,growth inhibition,[3]; at 1.2 µM,35%
same,growth inhibition,[3]; at 3.7 µM,86% (active)
same,growth inhibition,[3]; at 11.0 µM,98% (active)
same,growth inhibition,[3]; at 33.0 µM,98% (active)
same,growth inhibition,[3]; at 100.0 µM,92% (active)
same,growth inhibition,[4]; at 1.2 µM,12%
same,growth inhibition,[4]; at 3.7 µM,74% (active)
same,growth inhibition,[4]; [16],90% (active)
same,growth inhibition,[4]; at 11.0 µM,98% (active)
same,growth inhibition,[4]; at 33.0 µM,99% (active)
same,growth inhibition,[4]; [17],94% (active)
same,growth inhibition,[4]; at 50.0 µM,97.8% (active)
same,growth inhibition,[4]; at 100.0 µM,93% (active)
same,growth inhibition,[5]; at 1.2 µM,3%
same,growth inhibition,[5]; at 3.7 µM,4%
same,growth inhibition,[5]; [16],-15%
same,growth inhibition,[5]; at 11.0 µM,85% (active)
same,growth inhibition,[5]; at 33.0 µM,99% (active)
same,growth inhibition,[5]; [17],95% (active)
same,growth inhibition,[5]; at 50.0 µM,98.2% (active)
same,growth inhibition,[5]; at 100.0 µM,98% (active)
same,growth inhibition,[6]; at 1.2 µM,9%
same,growth inhibition,[6]; at 3.7 µM,15%
same,growth inhibition,[6]; at 11.0 µM,90% (active)
same,growth inhibition,[6]; at 33.0 µM,99% (active)
same,growth inhibition,[6]; at 100.0 µM,96% (active)
same,growth inhibition,[7]; [16],-15%
same,growth inhibition,[7]; [17],97% (active)
same,growth inhibition,[7]; at 50.0 µM,98% (active)
same,growth inhibition,[8]; at 1.2 µM,0%
same,growth inhibition,[8]; at 3.7 µM,13%
same,growth inhibition,[8]; at 11.0 µM,93% (active)
same,growth inhibition,[8]; at 33.0 µM,99% (active)
same,growth inhibition,[8]; at 100.0 µM,96% (active)
same,growth inhibition,[9]; [16],-11%
same,growth inhibition,[9]; [17],96% (active)
same,growth inhibition,[9]; at 50.0 µM,96% (active)
same,growth inhibition,[10]; at 1.2 µM,8%
same,growth inhibition,[10]; at 3.7 µM,35%
same,growth inhibition,[10]; [16],16%
same,growth inhibition,[10]; at 11.0 µM,93% (active)
same,growth inhibition,[10]; at 33.0 µM,99% (active)
same,growth inhibition,[10]; [17],96% (active)
same,growth inhibition,[10]; at 50.0 µM,97.1% (active)
same,growth inhibition,[10]; at 100.0 µM,98% (active)
same,growth inhibition,[11]; at 1.2 µM,-3%
same,growth inhibition,[11]; at 3.7 µM,0%
same,growth inhibition,[11]; at 11.0 µM,80% (active)
same,growth inhibition,[11]; at 33.0 µM,99% (active)
same,growth inhibition,[11]; at 100.0 µM,96% (active)
same,growth inhibition,[12]; at 1.2 µM,4%
same,growth inhibition,[12]; at 3.7 µM,2%
same,growth inhibition,[12]; at 11.0 µM,83% (active)
same,growth inhibition,[12]; at 33.0 µM,99% (active)
same,growth inhibition,[12]; at 100.0 µM,96% (active)
same,growth inhibition,[13]; at 1.2 µM,-3%
same,growth inhibition,[13]; at 3.7 µM,12%
same,growth inhibition,[13]; at 11.0 µM,96% (active)
same,growth inhibition,[13]; at 33.0 µM,99% (active)
same,growth inhibition,[13]; at 100.0 µM,94% (active)
same,growth inhibition,[14]; [16],-4%
same,growth inhibition,[14]; [17],94% (active)
same,growth inhibition,[14]; at 50.0 µM,97.5% (active)
same,growth inhibition,[15]; at 1.2 µM,-2%
same,growth inhibition,[15]; at 3.7 µM,18%
same,growth inhibition,[15]; at 11.0 µM,96% (active)
same,growth inhibition,[15]; at 33.0 µM,99% (active)
same,growth inhibition,[15]; at 100.0 µM,94% (active)
CC(=O)Oc1ccc(N2C(=O)C3c4[nH]c5ccccc5c4C4CCC(C(C)(C)C)CC4C3C2=O)cc1 (stereo unspecified),growth inhibition,[1]; at 1.2 µM,7%
same,growth inhibition,[1]; at 3.7 µM,87% (active)
same,growth inhibition,[1]; at 11.0 µM,96% (active)
same,growth inhibition,[1]; at 33.0 µM,96% (active)
same,growth inhibition,[1]; at 100.0 µM,90% (active)
same,growth inhibition,[2]; at 1.2 µM,15%
same,growth inhibition,[2]; at 3.7 µM,64%
same,growth inhibition,[2]; at 11.0 µM,98% (active)
same,growth inhibition,[2]; at 33.0 µM,95% (active)
same,growth inhibition,[2]; at 100.0 µM,95% (active)
same,growth inhibition,[3]; at 1.2 µM,-23%
same,growth inhibition,[3]; at 3.7 µM,-26%
same,growth inhibition,[3]; at 11.0 µM,-26%
same,growth inhibition,[3]; at 33.0 µM,-6%
same,growth inhibition,[3]; at 100.0 µM,6%
same,growth inhibition,[4]; at 1.2 µM,-14%
same,growth inhibition,[4]; at 3.7 µM,91% (active)
same,growth inhibition,[4]; [16],98% (active)
same,growth inhibition,[4]; at 11.0 µM,96% (active)
same,growth inhibition,[4]; at 33.0 µM,95% (active)
same,growth inhibition,[4]; [17],98% (active)
same,growth inhibition,[4]; at 50.0 µM,98.5% (active)
same,growth inhibition,[4]; at 100.0 µM,92% (active)
same,growth inhibition,[5]; at 1.2 µM,-4%
same,growth inhibition,[5]; at 3.7 µM,71% (active)
same,growth inhibition,[5]; [16],99% (active)
same,growth inhibition,[5]; at 11.0 µM,98% (active)
same,growth inhibition,[5]; at 33.0 µM,98% (active)
same,growth inhibition,[5]; [17],98% (active)
same,growth inhibition,[5]; at 50.0 µM,98.5% (active)
same,growth inhibition,[5]; at 100.0 µM,95% (active)
same,growth inhibition,[6]; at 1.2 µM,-15%
same,growth inhibition,[6]; at 3.7 µM,18%
same,growth inhibition,[6]; at 11.0 µM,97% (active)
same,growth inhibition,[6]; at 33.0 µM,97% (active)
same,growth inhibition,[6]; at 100.0 µM,95% (active)
same,growth inhibition,[7]; [16],98% (active)
same,growth inhibition,[7]; [17],98% (active)
same,growth inhibition,[7]; at 50.0 µM,98.5% (active)
same,growth inhibition,[8]; at 1.2 µM,16%
same,growth inhibition,[8]; at 3.7 µM,92% (active)
same,growth inhibition,[8]; at 11.0 µM,98% (active)
same,growth inhibition,[8]; at 33.0 µM,97% (active)
same,growth inhibition,[8]; at 100.0 µM,97% (active)
same,growth inhibition,[9]; [16],83% (active)
same,growth inhibition,[9]; [17],98% (active)
same,growth inhibition,[9]; at 50.0 µM,98.6% (active)
same,growth inhibition,[10]; at 1.2 µM,-28%
same,growth inhibition,[10]; at 3.7 µM,64%
same,growth inhibition,[10]; [16],98% (active)
same,growth inhibition,[10]; at 11.0 µM,97% (active)
same,growth inhibition,[10]; at 33.0 µM,96% (active)
same,growth inhibition,[10]; [17],98% (active)
same,growth inhibition,[10]; at 50.0 µM,98.5% (active)
same,growth inhibition,[10]; at 100.0 µM,94% (active)
same,growth inhibition,[11]; at 1.2 µM,-4%
same,growth inhibition,[11]; at 3.7 µM,25%
same,growth inhibition,[11]; at 11.0 µM,98% (active)
same,growth inhibition,[11]; at 33.0 µM,98% (active)
same,growth inhibition,[11]; at 100.0 µM,96% (active)
same,growth inhibition,[12]; at 1.2 µM,-15%
same,growth inhibition,[12]; at 3.7 µM,36%
same,growth inhibition,[12]; at 11.0 µM,98% (active)
same,growth inhibition,[12]; at 33.0 µM,97% (active)
same,growth inhibition,[12]; at 100.0 µM,94% (active)
same,growth inhibition,[13]; at 1.2 µM,-7%
same,growth inhibition,[13]; at 3.7 µM,52%
same,growth inhibition,[13]; at 11.0 µM,97% (active)
same,growth inhibition,[13]; at 33.0 µM,97% (active)
same,growth inhibition,[13]; at 100.0 µM,94% (active)
same,growth inhibition,[14]; [16],98% (active)
same,growth inhibition,[14]; [17],98% (active)
same,growth inhibition,[14]; at 50.0 µM,98% (active)
same,growth inhibition,[15]; at 1.2 µM,13%
same,growth inhibition,[15]; at 3.7 µM,82% (active)
same,growth inhibition,[15]; at 11.0 µM,96% (active)
same,growth inhibition,[15]; at 33.0 µM,95% (active)
same,growth inhibition,[15]; at 100.0 µM,93% (active)
